Screen size: about 39,000 compounds; about 3,300 (8.5%) were called active. What follows is part of a selection rich in actives, with near analogues and random picks from the rest.

The experiment deals with HepG2. Put plainly: cytotoxicity call (relative viability < 0.9). The following applies: 10 µM.
As to `[N-]=[N+]=Nc1ccccc1C[C@@]1(C(=O)N2CCCCC2)N=C(c2ccc(OCCCO)cc2)O[C@@H]1c1ccccc1`, the cytotoxicity call was “inactive”.
Take `C[C@@H]1CN([C@@H](C)CO)C(=O)c2cccc(NC(=O)Nc3ccc(C(F)(F)F)cc3)c2O[C@@H]1CN(C)CC1CCCCC1`: the cytotoxicity call was “inactive”.
Consider `Cc1ccc2nc(-c3ccc(NC(=O)C4CCC4)cc3)sc2c1`, for which the cytotoxicity call was “inactive”.
For `COc1cccc(S(=O)(=O)N(C)C[C@@H]2Oc3cc(C#CCN(C)C)ccc3S(=O)(=O)N([C@@H](C)CO)C[C@H]2C)c1` the value was “inactive”; for `Cc1ccc(S(=O)(=O)N[C@H](C(=O)NCCn2cc(CCC(=O)NO)nn2)C(C)C)cc1`, “inactive”; for `C[C@@H]1CN([C@H](C)CO)C(=O)CCCn2nncc2CO[C@@H]1CN(C)C(=O)Nc1cccc2ccccc12`, “inactive”.
Then `C[C@@H]1CN([C@H](C)CO)C(=O)c2cc(NC(=O)Nc3ccccc3)ccc2O[C@@H](C)CCCCO[C@@H]1CN(C)C(=O)C1CCCCC1`, with “inactive”; and `C[C@H](CO)N1C[C@H](C)[C@@H](CN(C)C(=O)Nc2ccccc2)Oc2cc(Br)ccc2S1(=O)=O`, with “inactive”.
For the molecule `C[C@H](C(=O)N(C)C[C@H]1OCc2ccccc2-c2c(n(C)c3ccccc23)C(=O)N([C@@H](C)CO)C[C@@H]1C)c1ccccc1`, the cytotoxicity call was “active”.
Then `C[C@H]1CN([C@@H](C)CO)C(=O)c2cc(C#CCc3ccccc3)cnc2O[C@@H]1CN(C)CC1CCOCC1`, with “inactive”; and `C[C@@H]1CN([C@H](C)CO)C(=O)Cc2cc(NC(=O)Nc3ccc4c(c3)OCO4)ccc2O[C@H]1CN(C)Cc1ccc(C(=O)Nc2ccccc2N)cc1`, with “inactive”.
For `N[C@@H](Cc1ccc(O)c(O)c1)C(=O)O`, the cytotoxicity call was “inactive”.
Then `C[C@@H]1CCCCO[C@@H](CN(C)Cc2ccc(Cl)c(Cl)c2)[C@H](C)CN([C@@H](C)CO)C(=O)c2cc(NC(=O)Nc3ccc(F)cc3)ccc2O1`, with “inactive”; and `Cc1ccc(S(=O)(=O)N(C)C[C@@H]2Oc3c(NS(=O)(=O)c4cn(C)cn4)cccc3C(=O)N([C@@H](C)CO)C[C@@H]2C)cc1`, with “inactive”.
For `COc1ccc(S(=O)(=O)N[C@@H]2C=C[C@H](CC(=O)N3CCN(c4ccccc4)CC3)O[C@@H]2CO)cc1` the value was “inactive”; for `C[C@@H]1CN([C@H](C)CO)C(=O)Cc2cc(NC(=O)Nc3ccc(C(F)(F)F)cc3)ccc2O[C@@H]1CN(C)CC1CCCCC1`, “active”; for `C[C@H](CO)N1C[C@H](C)[C@@H](CN(C)C(=O)Nc2ccc(-c3ccccc3)cc2)OCc2ccccc2-c2c(n(C)c3ccccc23)C1=O`, “inactive”.
For the molecule `Cc1noc(C)c1NC(=O)Nc1ccc2c(c1)C(=O)N([C@H](C)CO)C[C@H](C)[C@@H](CN(C)S(=O)(=O)c1cn(C)cn1)O2`, the cytotoxicity call is “inactive”.
Then `C[C@H]1CN([C@@H](C)CO)C(=O)c2cc(NS(=O)(=O)c3ccccc3)ccc2O[C@@H]1CN(C)Cc1ccc(Cl)c(Cl)c1`, with “inactive”; and `O=C(COc1ccc(S(=O)(=O)N2CCOCC2)cc1)N1CCOCC1`, with “inactive”.
Then `C[C@@H]1CCCCO[C@@H](CN(C)CC2CC2)[C@H](C)CN([C@H](C)CO)C(=O)c2cc(NC(=O)Nc3ccc(C(F)(F)F)cc3)ccc2O1`, with “inactive”; and `C[C@@H]1CCCCO[C@@H](CN(C)Cc2ccc(C(F)(F)F)cc2)[C@H](C)CN([C@@H](C)CO)C(=O)c2cc(NC(=O)CCCN(C)C)ccc2O1`, with “inactive”; and `CN(C)CCCNC(=O)C[C@@H]1C=C[C@H](NS(=O)(=O)c2ccccc2)[C@H](CO)O1`, with “inactive”.
Regarding `C[C@H]1CCCCO[C@H](CN(C)C(=O)Nc2ccc(F)cc2)[C@@H](C)CN([C@@H](C)CO)C(=O)c2cc(NC(=O)Nc3ccc4c(c3)OCO4)ccc2O1`, the cytotoxicity call was “inactive”.
In the case of `COc1ccc(C#Cc2cnc3c(c2)C(=O)N([C@H](C)CO)C[C@H](C)[C@H](CN(C)S(=O)(=O)c2cccc(F)c2)O3)cc1OC`, the cytotoxicity call is “inactive”.
For `C[C@H]1CN([C@@H](C)CO)C(=O)Cc2cc(NC(=O)Cc3ccccc3)ccc2O[C@@H]1CN(C)Cc1ccc(Cl)c(Cl)c1` the value was “inactive”; for `O=C(C[C@@H]1CC[C@@H](NC(=O)C2CC2)[C@@H](CO)O1)NCCCN1CCOCC1`, “inactive”.
On to `Cc1ccc(S(=O)(=O)N(C)C[C@H]2Oc3cc(C#Cc4ccncc4)ccc3S(=O)(=O)N([C@H](C)CO)C[C@@H]2C)cc1`, for which the cytotoxicity call was “active”.
Then `C[C@H](CO)N1C[C@H](C)[C@H](CN(C)Cc2ccncc2)Oc2ccc(NC(=O)Nc3cccc4ccccc34)cc2CC1=O`, with “active”; and `C[C@@H]1CN([C@@H](C)CO)C(=O)c2cc(NC(=O)CCCN(C)C)ccc2O[C@H]1CN(C)Cc1ccccc1`, with “inactive”.
As to `C/C=C/c1ccc2c(c1)O[C@@H](CN(C)S(=O)(=O)c1ccccc1OC)[C@H](C)CN([C@@H](C)CO)S2(=O)=O`, the cytotoxicity call was “inactive”.
As to `CC(C)NC(=O)N(C)C[C@H]1Oc2ccc(NS(=O)(=O)c3ccc(Cl)cc3)cc2C(=O)N([C@H](C)CO)C[C@@H]1C`, the cytotoxicity call is “inactive”.
For `C[C@H](CO)N1C[C@H](C)[C@H](CN(C)Cc2ccc(C(F)(F)F)cc2)OCCCC[C@H](C)Oc2ccc(NC(=O)CCC(F)(F)F)cc2C1=O` the value was “inactive”; for `COc1cc(OC)c2c(c1Cl)OC1(C2=O)C(O)=CC(=O)CC1C` (stereo not drawn), “inactive”.
For `Cc1noc(C)c1NC(=O)N(C)C[C@H]1Oc2c(NC(=O)c3cnccn3)cccc2C(=O)N([C@@H](C)CO)C[C@H]1C` the value was “inactive”.
As for `CC(C)CC#Cc1ccc2c(c1)O[C@H](CN(C)CC1CCOCC1)[C@@H](C)CN([C@H](C)CO)S2(=O)=O`, the cytotoxicity call is “inactive”.
Consider `Clc1ccc2c(c1)CCc1cccnc1C2=C1CCNCC1`, for which the cytotoxicity call was “active”.
As to `CCN1C[C@]23CN(C(=O)c4cnccn4)C[C@@H](C[C@H]2S1(=O)=O)O3`, the cytotoxicity call is “inactive”.
For `C[C@@H]1CCCCO[C@H](CN(C)Cc2ccc(Cl)c(Cl)c2)[C@@H](C)CN([C@H](C)CO)C(=O)c2cc(NS(=O)(=O)c3ccc(F)cc3)ccc2O1` the value was “inactive”; for `Cc1ccc(S(=O)(=O)N(C)C[C@H]2Oc3ccc(NC(=O)CCN4CCOCC4)cc3C(=O)N([C@@H](C)CO)C[C@@H]2C)cc1`, “active”; for `C[C@H]1CN([C@@H](C)CO)C(=O)Cc2cc(NC(=O)Nc3cccc4ccccc34)ccc2O[C@H]1CN(C)Cc1ccc(C(=O)O)cc1`, “inactive”.
Consider `C[C@H]1CN([C@@H](C)CO)C(=O)Cc2cc(NC(=O)Nc3cccc4ccccc34)ccc2O[C@@H]1CN(C)Cc1ccc(C(F)(F)F)cc1`, for which the cytotoxicity call was “inactive”.
Then `COc1cc(/C=C/C(=O)N(C)CCN(C)C(=O)/C=C/c2cc(OC)c(OC)c(OC)c2)cc(OC)c1OC`, with “inactive”; and `C[C@@H]1CN([C@@H](C)CO)C(=O)c2cc(NC(=O)c3ccncc3)ccc2O[C@@H]1CN(C)Cc1ccc(-c2ccccc2)cc1`, with “inactive”.
Then `CCCNC(=O)N(C)C[C@@H]1Oc2cc(C#Cc3ccccn3)ccc2S(=O)(=O)N([C@H](C)CO)C[C@H]1C`, with “inactive”; and `COc1ccc(NC(=O)Nc2ccc3c(c2)C(=O)N([C@H](C)CO)C[C@@H](C)[C@H](CN(C)CC2CC2)OCCCC[C@H](C)O3)cc1`, with “inactive”.
For `C[C@@H]1CN([C@H](C)CO)C(=O)c2cccc(NC(=O)Nc3ccc4c(c3)OCO4)c2O[C@@H]1CN(C)Cc1ccc(Oc2ccccc2)cc1`, the cytotoxicity call was “inactive”.
As to `C[C@@H]1CN([C@H](C)CO)C(=O)c2cc(NC(=O)Nc3ccc(C(F)(F)F)cc3)ccc2O[C@@H](C)CCCCO[C@H]1CN(C)C(=O)Nc1ccc(F)cc1`, the cytotoxicity call was “active”.
With `C=CCC[C@H](Cc1ccc(F)cc1)C(=O)OC[C@H](Cc1c[nH]c2ccccc12)NC(=O)[C@@H](CC=C)CC(=O)N[C@H](CO)Cc1ccccc1`, the cytotoxicity call is “active”.
On to `CC1CCC2C(C)C(OC(=O)CCC(=O)O)OC3OC4(C)CCC1C32OO4` (stereo not drawn), for which the cytotoxicity call is “active”.
For `CC12C=CC(=O)C=C1CCC1C2C(=O)CC2(C)C1CCC2(O)C(=O)CO` (stereo not drawn) the value was “inactive”.
Consider `C[C@H]1CN([C@@H](C)CO)C(=O)c2cccc(NC(=O)C3CC3)c2O[C@@H]1CN(C)Cc1ccc(Oc2ccccc2)cc1`, for which the cytotoxicity call was “inactive”.
For `COc1ccc(NC(=O)Nc2ccc3c(c2)C(=O)N([C@@H](C)CO)C[C@@H](C)[C@H](CN(C)S(=O)(=O)c2ccccc2)OCCCC[C@@H](C)O3)cc1` the value was “inactive”; for `C[C@@H]1CN([C@@H](C)CO)C(=O)c2cc(C#CCc3ccccc3)cnc2O[C@@H]1CN(C)CC1CCOCC1`, “inactive”.
Then `C[C@H]1CCCCO[C@@H](CN(C)C(=O)Nc2ccc(C(F)(F)F)cc2)[C@@H](C)CN([C@@H](C)CO)C(=O)c2cc(NC(=O)CCC(F)(F)F)ccc2O1`, with “inactive”; and `Cc1ccc(S(=O)(=O)N(C)C[C@@H]2Oc3ncc(C#CCC(C)C)cc3C(=O)N([C@H](C)CO)C[C@@H]2C)cc1`, with “inactive”; and `Cc1ccc(S(=O)(=O)Nc2cccc3c2O[C@H](CN(C)Cc2ccc(-c4ccccc4)cc2)[C@@H](C)CN([C@H](C)CO)C3=O)cc1`, with “inactive”.
Then `COc1ccc(S(=O)(=O)N(C)C[C@H]2Oc3ccc(NC(=O)NC(C)C)cc3C(=O)N([C@@H](C)CO)C[C@@H]2C)cc1`, with “inactive”.
